# According to PubChem BioAssay AID624273 (Broad Institute, 2012):
# Screen size: about 1,000 compounds; about 230 (23%) were called active. Not shown: some 1% with an inconclusive outcome. The list shows a part of the results. Entries with a potency or affinity are not part of this list. Unmarked numbers belong to inactive results. How the calls were made is not given here.
# Target: Long-chain-fatty-acid--AMP ligase FadD28 (Mycobacterium tuberculosis (strain ATCC 25618 / H37Rv)) (UniProt P9WQ59)
# Assay: inhibitors of FadD28 bisubstrate probe binding, dose response, biochemical, fluorescence polarization, cherry-pick (AID 624273)
# Details: series mostly up to 50 µM; activity change, negative = inhibition: at the top concentration
# Chain of Long-chain-fatty-acid--AMP ligase FadD28 (Mycobacterium tuberculosis (strain ATCC 25618 / H37Rv)) (P9WQ59 whole entry, looked up): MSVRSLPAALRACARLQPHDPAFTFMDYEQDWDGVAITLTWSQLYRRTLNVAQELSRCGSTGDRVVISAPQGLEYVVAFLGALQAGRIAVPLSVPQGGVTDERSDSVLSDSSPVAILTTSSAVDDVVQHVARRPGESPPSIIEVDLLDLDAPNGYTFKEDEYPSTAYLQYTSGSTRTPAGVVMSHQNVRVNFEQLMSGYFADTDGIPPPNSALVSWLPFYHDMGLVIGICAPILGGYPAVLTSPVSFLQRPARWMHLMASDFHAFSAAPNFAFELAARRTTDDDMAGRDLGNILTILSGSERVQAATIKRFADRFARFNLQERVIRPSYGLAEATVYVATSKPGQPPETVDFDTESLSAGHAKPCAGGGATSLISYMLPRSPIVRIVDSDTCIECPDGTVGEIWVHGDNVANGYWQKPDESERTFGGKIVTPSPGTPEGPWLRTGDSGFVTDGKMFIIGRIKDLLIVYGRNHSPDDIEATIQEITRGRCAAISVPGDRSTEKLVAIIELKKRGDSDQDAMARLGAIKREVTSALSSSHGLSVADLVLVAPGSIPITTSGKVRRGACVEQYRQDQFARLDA
row,SMILES,"activity change, negative = inhibition"
1,CCCN1C(=O)c2ccccc2NC1c1ccc(Cl)cc1 (stereo not given),-1.06%
2,CC(=O)c1cccc(NC(=O)CN(c2cccc(F)c2)S(C)(=O)=O)c1,3.17%
3,COc1cccc(CNC(=O)CN(C)S(=O)(=O)c2cnc[nH]2)c1,-2.62%
4,COc1ccc(CNC(=O)COc2ccc(OC)cc2)cc1,-4.06%
5,COc1cccc(-c2cc(C(=O)Nc3ccncc3)c3ccccc3n2)c1,4.9%
6,COc1cnc(-c2cccc(C(F)(F)F)c2)c(NC(=O)c2cc3ccccc3s2)n1,-0.128%
7,CCOc1ccc(N=Nc2c(C)[nH]n(-c3ccccc3)c2=O)cc1,-5.21%
8,O/N=C1\CC/C(=N\O)c2nn(-c3ccccc3Cl)nc21,-1.62%
9,O=C(CN1C(=O)NC2NC(=O)NC21)NC1CCCCC1 (stereo not given),-5.35%
10,COc1ccc(C(=O)/C(C#N)=N/Nc2cccc([N+](=O)[O-])c2)cc1,-8.25%
11,Cc1ccc(C(=O)COC(=O)c2cccc(NC(=O)c3ccc([N+](=O)[O-])cc3[N+](=O)[O-])c2)cc1,-3.42% [at 16 µM]
12,N#Cc1c(-c2ccccc2)c(-c2ccccc2)nn(CC(=O)NNC(=O)Nc2ccc(Cl)c(Cl)c2)c1=O,-10.7%
13,N/C(=N\OC(=O)COc1ccc2ccccc2c1)c1ccncc1,-14%
14,COC(=O)c1c(-c2ccc(C)cc2)csc1NC(=O)C1CC=CCC1C(=O)O (stereo not given),11.9%
15,Cc1ccc([N+](=O)[O-])cc1N=Nc1c(-c2ccc([N+](=O)[O-])cc2)[nH]n(C(N)=S)c1=O,0.54%
16,CCc1noc(C)c1C(=O)Nc1cc(S(=O)(=O)N2CCOCC2)ccc1OC(C)C,-11.1%
17,CCOC(=O)N1CCN(C2CC(=O)N(c3ccc(F)cc3)C2=O)CC1 (stereo not given),-8.96%
18,C[C@@H]1CN([C@H](C)CO)C(=O)c2cc(NC(=O)Nc3ccc(C(F)(F)F)cc3)ccc2O[C@H]1CN(C)S(=O)(=O)c1ccc(Cl)cc1,-1.46%
19,Cc1cc(=O)oc2c(CN3CCN(CCO)CC3)c(O)ccc12,-6.12%
20,Cc1cccc(C(=O)NNS(=O)(=O)c2ccc(F)cc2)c1O,-20.4%
21,O=C(NNC(=O)c1ccc([N+](=O)[O-])cc1)c1ccc(NS(=O)(=O)c2cccs2)cc1,-2.28%
22,COc1cc(NC(=O)COC(=O)CC2CC3CCC2C3)cc(OC)c1 (stereo not given),-13.2%

row,SMILES,"activity change, negative = inhibition"
1,CCSc1ccccc1C(=O)Nc1cc(C)on1,-5.14%
2,COc1cccc(C(=O)OCC(=O)NC(=O)NC2CCCC2)c1O,-9.96%
3,COC(=O)c1cc(C(=O)OCC(=O)NC2CCCC2)cc([N+](=O)[O-])c1,-1.93%
4,CC(=O)NC(CCS(C)(=O)=O)C(=O)N1CCc2ccccc21 (stereo not given),-7.29%
5,COc1cccc(OCc2cc(C(=O)N(C)CCOc3ccc(C)cc3)no2)c1,-4.38%
6,CC(C)=NOc1cc(NC(=O)CCl)cc([N+](=O)[O-])c1,1.51%
7,C/C(=N\NC(=O)COc1ccccc1)c1ccc(O)cc1,-3.89%
8,Nc1nnnn1/N=C/c1cc(Cl)cc(Cl)c1O,-12.6%
9,O=C(O)Cn1c2ccccc2c2n[nH]c(=S)nc21,-4.23%
10,CCOC(=O)c1cc(NC(=O)c2ccc(Cl)cc2)c(=O)n2c1oc1ccc(Cl)cc12,-3.91%
11,S=c1nc[nH]c2c1sc1nc(-c3ccccc3)c3c(c12)CCCC3,-9.92%
12,CCn1c(SCC(=O)Nc2ccc(N3CCOCC3)cc2)nnc1-c1ccncc1,-6.22%
13,Cc1ccc(C)c(NS(=O)(=O)c2ccc(NC(=O)CSc3ccc(Cl)cc3)cc2)c1,1.79%
14,Cc1ccc(OCc2nc(-c3ccccn3)no2)cc1,-10.9%
15,COc1ccc(CCNC(=O)c2ccc(NS(=O)(=O)c3ccc4[nH]c(=O)[nH]c4c3)cc2)cc1,1.58%
16,COc1ccc(CCNC(=O)c2ccccc2NS(=O)(=O)c2c(F)cccc2F)cc1,-11.5%
17,CCC(C)(C)NC(=O)CN(C(=O)CCC(=O)Nc1nccs1)c1ccc2c(c1)OCO2,-2.29%
18,COc1ccc(COc2ccc3c(C)cc(=O)oc3c2)cc1,2.11%
19,CCOC(=O)c1ccc(NC(=O)c2nc[nH]c2C(=O)N(CC)CC)cc1,-3.82%
20,Cc1ccc(S(=O)(=O)N(C)CC(=O)OCC(=O)NC(=O)Nc2ccc3c(c2)OCCO3)cc1,-15.2%
21,COc1ccc(S(=O)(=O)N2CCC(C(=O)NCCC(=O)NCc3ccncc3)CC2)cc1,-5.1%
22,O=C(NCc1ccc(F)cc1)C(Cc1ccccc1)NS(=O)(=O)c1cccs1 (stereo not given),-0.603%

row,SMILES,"activity change, negative = inhibition"
1,COC(=O)[C@H](Cc1ccccc1)NC(=O)NCc1ccc(C)cc1,-8.21%
2,Cc1ccc(C)c(NC(=O)C(CC(=O)O)Cc2ccccc2)c1 (stereo not given),4.67%
3,O=C(NC(Cc1ccccc1)C(=O)O)C1CCN(S(=O)(=O)c2ccccc2C(F)(F)F)CC1 (stereo not given),-4.71%
4,C[C@H](CO)N1C[C@H](C)[C@H](CN(C)S(=O)(=O)c2cn(C)cn2)Oc2ccc(NC(=O)Nc3ccc(C(F)(F)F)cc3)cc2CC1=O,2.87%
5,NC(Cc1ccccc1)c1nn[nH]n1 (stereo not given),-6.01%
6,CN1CCN(NC(=O)c2ccc(S(=O)(=O)N3CCCCCC3)cc2)CC1,2.84%
7,O=C(O)c1cc2ccccc2cc1Nc1ccccc1,-13.8%
8,CC(=O)c1ccc(Oc2cc(-c3ccccc3)nc(-c3ccccc3)n2)cc1,-5.3%
9,CCN(CC)CCCn1c(=S)[nH]c2cc(Cl)ccc2c1=O,-6.33%
10,COC1=CC(=O)OC(CCc2ccc3c(c2)OCO3)C1 (stereo not given),2.47%
11,Cc1ccc(C(=O)n2nc(C#N)c(C#N)c2N)cc1,-4.3%
12,CC(=O)N1CCN(c2ccc(NC(=O)c3ccc(C(C)(C)C)cc3)cc2)CC1,-6.95%
13,N#Cc1ccc(OCC(=O)OCC(=O)Nc2ccc(N3CCOCC3)cc2)cc1,-5.79%
14,O=C(Sc1ccc(Cl)cc1)c1ccccn1,-4.7%
15,O=[N+]([O-])c1ccc(N2CCCCCC2)c2nonc12,-8.88%
16,Cn1c(N)c(S(=O)(=O)N2CCN(c3ccccc3Cl)CC2)c(=O)n(C)c1=O,-8.51%
17,CCc1c(C)sc(NC(=O)C2CC2c2ccccc2)c1C(N)=O (stereo not given),-0.5%
18,O=C(/C=C/c1ccc([N+](=O)[O-])cc1)/C=C/c1ccco1,-4.48%
19,Cc1c(C(=O)C(=O)N2c3ccccc3CC2C)c2ccccc2n1C (stereo not given),-0.858%
20,C=CCn1c(C)csc1=Nc1ccc(C(C)=O)cc1,-4.17%
21,O=C(c1cccc(S(=O)(=O)N2CCN(c3ccccc3)CC2)c1)N1CCCCCCC1,-6.53%
22,Cc1ccccc1-c1nnc(-c2cccc3ccccc23)o1,-3.76%

row,SMILES,"activity change, negative = inhibition"
1,COc1ccc(C)cc1NC(=O)CSc1nnc(-c2ccc(Br)cc2)o1,-0.706%
2,CCc1cccc(NC(=O)COC(=O)/C=C/c2cccs2)c1,2.6%
3,COc1ccc(C(=O)c2ccsc2N)cc1,-3.79%
4,Cc1ccc(OCCCN2CCOCC2)cc1,-0.236%
5,Cc1ccc(S(=O)(=O)/N=C2\C=C(Nc3ccc(O)cc3)C(=O)c3ccccc32)cc1,-11.4%
6,O=C(CSc1nnc(Cc2ccccc2)n1-c1ccccc1)NNC(=O)Cc1ccccc1,-1.66%
7,O=C(COC(=O)c1cc(S(=O)(=O)Nc2ccccc2Cl)ccc1O)Nc1nc2ccccc2s1,-2.04%
8,CCc1nnc(NC(=O)CSc2ncnc3c2oc2ccccc23)s1,-2.91%
9,O=C(COC(=O)c1ccc(NS(=O)(=O)c2cccs2)cc1O)Nc1nc2ccccc2s1,-4.46%
10,O=C(NCC(c1cccs1)N1CCOCC1)c1cc2ccccc2oc1=O (stereo not given),-4.79%
11,O=c1c2c3c(sc2nc2n1CCC2)CCCC3,-5.38%
12,CCc1cccc2c(C(=O)CN3C(=O)NC(C)(c4cccc5ccccc45)C3=O)c[nH]c12 (stereo not given),-14.2%
13,CC(C)C(NC(=O)c1ccc2c(c1)OCO2)C(=O)N/N=C/c1cccs1 (stereo not given),-4.73%
14,NC(Cc1ccc(C(F)(F)F)cc1)c1csc(NC(=O)Nc2ccccc2)n1 (stereo not given),-13.6%
15,Oc1ccccc1/C=N/n1c2ccccc2c2ccccc21,-3.98%
16,CN=c1scc(-c2ccco2)n1/N=C/c1ccc(O)c(O)c1,-3.77%
17,CCN=c1scc(-c2ccco2)n1/N=C/c1ccc(OC)c(O)c1,-1.88%
18,Oc1ccc(/C=N/N(Cc2ccccc2)c2ccccc2)c(O)c1O,-9.42%
19,CCOC(=O)c1c(-c2ccc(C)s2)csc1NC(=O)c1cccs1,-5.93%
20,CCOc1ccccc1NC(=O)CSc1nnc(-c2ccncc2)o1,-7.28%
21,CCOc1ccc(C(=O)Nc2cc(-c3nc4ccccc4[nH]3)ccc2C)cc1[N+](=O)[O-],-2.24%
22,CC(C)NCC(=O)Nc1c2c(nc3ccccc13)CCC2,2.17%

row,SMILES,"activity change, negative = inhibition"
1,O=c1[nH]nc(-c2ccccc2)cc1-c1ccccc1,-2.33%
2,COc1ccccc1CN1CCCC(C(=O)N2CCCCC2)C1 (stereo not given),-3.04%
3,COc1cccc(/C=N/Nc2nc(C)cc(=O)[nH]2)c1OC,-8.26%
4,CCOC(=O)C1=C(C)NC(C)=C(C(=O)OCC)C1c1sccc1C,-4.22%
5,CCOc1ccc(-n2c(=O)c3sccc3n(CC(=O)Nc3cccc(OC)c3)c2=O)cc1,-5.66%
6,COc1cccc(CN(C)C(=S)Nc2ccc(C)c(C)c2)c1,-8.65%
7,O=C(Nc1cccc(F)c1)NC1CCCCCCC1,-9.32%
8,Nc1ccc(NC(=O)NC2CCCCC2)cc1[N+](=O)[O-],-4.53%
9,N=c1n(Cc2ccccc2)c2ccccc2n1CC(O)c1ccco1 (stereo not given),-1.34%
10,CCn1ncc(NC(=S)NCCc2ccccc2)c1C(N)=O,-2.3%
11,CC(=O)Nc1ccc(OC(F)(F)C(F)F)c(NC(C)=O)c1,-0.083%
12,CC(C)CC(=O)Nc1nnc(S(=O)(=O)N(C)c2ccc(Cl)cc2)s1,-4.92%
13,COc1ccc(/C=N/n2c(SC)nnc(C(C)(C)C)c2=O)cc1OC,-5.2%
14,COc1ccc(/C=N/NC(=O)CN(C2=NS(=O)(=O)c3ccccc32)c2ccccc2)cc1OC,0.459%
15,c1ccc(-c2nnc(N3CCCC3)nc2-c2ccccc2)cc1,-12.7%
16,CC(O)(c1cccnc1)c1nc(-c2cccc(C(F)(F)F)c2)cs1 (stereo not given),0.004%
17,O=C(COC(=O)c1ccc(Cl)c(S(=O)(=O)N2CCCCCC2)c1)Nc1ccccc1,-0.876%
18,O=C(NCCc1c[nH]c2ccccc12)/C(=C/c1ccco1)NC(=O)c1ccco1,-0.53%
19,COc1ccc(CCNC(=O)c2ccc(Cl)c(S(=O)(=O)N(C)c3ccccc3)c2)cc1,-12.1%
20,Cc1ccc(C(=O)OCC(=O)c2ccc(Br)cc2)cc1S(=O)(=O)N1CCOCC1,-11.9%
21,CCN(CC)S(=O)(=O)c1cccc(C(=O)NCCCN2CCOCC2)c1,0.631%
22,COc1ccc(CC(=O)Nc2nnc(SCc3ccccc3)s2)cc1S(=O)(=O)N1CCOCC1,-13%
